# PTEN del growth = PTEN-deleted cell growth suppression; HCT116 PTEN-null viability, CellTiter-Glo, 60 h; stronger effect = lower value; 1.2% of 140,000 active; AID 827; viability, % at 10 µM;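 active means viability at or below a set limit, 4 SD under the median of all tested compounds, cut at about 3.7% in these data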;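 further: PTEN knockout HCT116 line with beta catenin targeted HCT116 as companion control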
# HCT116 bCat-KO = beta-catenin-lacking colon tumor cell growth suppression; HCT116 beta-catenin knockout viability, CellTiter-Glo, 60 h; stronger effect = lower value; AID 818; viability, % at 10 µM; 1.5% of 140,000 active;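 active means viability at or under a set limit, the compound median less 4 SD, cut at about 6% in these data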;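 further: 0% = Hyamine 1622 control at 20 µM and 100% = untreated cell control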
# Insulin prom inh = TRM-6 insulin promoter activity inhibition; 0.9% of 130,000 active; TRM-6 cells (human fetal islet line), insulin promoter-eGFP reporter, imaging; reporter expression induced with tamoxifen; AID 1273; inhibition, % at 2 µM;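 active means inhibition above the mean plus 3 SD, with well images judged a real hit on visual review, cut at about 60% in these data, passing the limit was not always enough; inconclusive means inhibition over the cutoff but images rejected on review; inactive means inhibition not above the cutoff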
# L major viab = Leishmania major promastigote growth inhibition | Leishmania major promastigotes, resazurin fluorescence viability | inhibition, % at 10 µM | 9% of 200,000 active | AID 1063; in the data active means inhibition above about 50%;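 further: promastigotes grown with compound for 44 hours at 28 °C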
# Autophagy mod = modulators of autophagy; 0.98% of 190,000 active; calls only at 10 µM (by protocol); MEF GFP-LC3 puncta imaging; test concentration mostly 10 µM;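 active means percentage of spot-positive cells more than 3 SD above its plate mean, without a fluorescence outlier flag or 80% toxicity; inconclusive means no clear call, values can overlap the other calls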;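 further: spot-positive cell cutoff set from DMSO-treated cells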
# Insulin prom up = MIN6 insulin promoter up-regulation; z-score at 5 µM; MIN6 insulin promoter-GFP reporter, high-content imaging; stronger effect = higher value; 0.3% of 190,000 active;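 active means z-score above 3 at 5 µM with at least 500 cells counted in the well; inconclusive means wells under 500 cells, flagged as cytotoxic or low count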
# * marks the source's active call; other numbers are inactive results; i = inactive; ? = inconclusive; nt = no result shown; + = active, no number. A selection: hits, their analogues and other compounds. The true share with any hit is near 9.6%.
SMILES,PTEN del growth,HCT116 bCat-KO,Insulin prom inh,L major viab,Autophagy mod,Insulin prom up
CCC(CC)Nc1ccc(C(CC(N)=O)NC(=O)Cc2ccc(Br)cc2)cc1[N+](=O)[O-] (centres undefined),nt,nt,nt,nt,nt,1
CC(=O)CCN1CCOCC1,nt,103,39,8,i,1.6
COc1ccc(-n2c(C)nc3cc(C(=O)NCc4ccc5c(c4)OCO5)ccc32)cc1,96,88,32,83*,i,0.39
O=C(OC(C(=O)NCc1cccs1)c1ccccn1)c1cccs1 (centres undefined),104,101,43,1,i,1.3
Cc1ccccc1C(=O)Nc1ccc(N2CCN(C)CC2)nc1,nt,nt,-36,-7,i,0.67
Cc1cc(C)nc(/N=C(\N)Nc2cc([N+](=O)[O-])ccc2C)n1,92,87,nt,19,i,-0.44
CCc1nnc(NC(=O)CSc2nc(-c3ccccc3)nc3ccccc23)s1,73,62,nt,-4,i,-0.18
Cc1cccc(NC(=O)Cc2noc3ccccc23)c1C,109,98,0,0,i,-0.15
NC(=O)c1ccsc1NC(=O)c1ccc2c(c1)CCCC2,43,46,-51,-3,i,-0.38
Cc1cccc(-n2c(C)cc(C=C(C#N)C#N)c2C)c1,85,93,-34,62*,i,0.1
COc1cc(S(=O)(=O)N2CCOCC2)ccc1NC(=O)COC(=O)CC12CC3CC(CC(C3)C1)C2,90,103,nt,100*,i,-0.55
Cc1cc(C)cc(NS(=O)(=O)c2ccc(NC(=S)Nc3ccccc3)cc2)c1,93,87,0,82*,i,-0.39
Cc1ccc(OCC(=O)NS(=O)(=O)c2ccccc2)cc1,nt,nt,nt,-4,i,0.14
O=C(Nc1ccccc1N1CCOCC1)C1CCCCN1S(=O)(=O)c1ccccc1 (centres undefined),nt,nt,nt,12,i,0.95
COCCCNC(=O)/C(C#N)=c1\s/c(=C\c2ccccc2OC(F)F)c(=O)n1CCCOC,89,82,nt,-4,i,1.5
Cn1c(=O)c2c(nc(SCc3cccnc3)n2Cc2ccc(F)cc2)n(C)c1=O,71,79,-14,18,i,-1.6
CC(C)CNC(=O)c1ccc(NC(=O)c2cccs2)cc1,103,104,5,52*,i,-0.31
COc1ccc(C(=O)Nc2ccc(N3CCCC3)cc2)cc1,83,92,-197,92*,i,0.11
COc1ccc(NC(=O)Cn2nnc(-c3ccc(CN4CCOCC4)cc3)n2)c(OC)c1,106,99,nt,83*,i,-1.1
CCCC(=O)OCCNc1cc(Sc2nccn2C)c2nonc2c1[N+](=O)[O-],1.7*,1.9*,28,100*,i,0.47
O=C(c1ccc(Cl)cc1)N1C2C=CC(C2)C1(C(F)(F)F)C(F)(F)F (centres undefined),96,89,-36,64*,i,0.42
CCCCn1nc(C(=O)Nc2nc3c(s2)CCCC3)c2ccccc2c1=O,48,58,nt,42,i,nt
Cc1ccc(S(=O)(=O)Cn2nnnc2C(C(C)C)N2CCN(c3nc4ccccc4s3)CC2)cc1 (centres undefined),76,68,12,99*,i,nt
Cc1ccc(C(=O)Nc2cccc(C(=O)NCc3ccco3)c2)cc1,83,91,-8,1,i,-1.4
CCc1ccccc1NC(=S)N(Cc1cccnc1)Cc1ccco1,96,91,-14,99*,i,nt
SMILES,PTEN del growth,HCT116 bCat-KO,Insulin prom inh,L major viab,Autophagy mod,Insulin prom up
O=C(CSc1nnc2c(n1)[nH]c1ccccc12)Nc1cccc(S(=O)(=O)N2CCOCC2)c1,nt,nt,nt,nt,nt,-0.1
O=C(Cc1cccc2ccccc12)NCC1CCCO1 (centres undefined),92,91,14,-4,i,-0.33
Cc1cccn2c(=O)c(/C=C(\C#N)S(=O)(=O)c3ccccc3)c(Oc3ccc(Cl)cc3)nc12,2.2*,3.6*,-308,47,i,-0.05
COc1ccc(NC(=S)Nc2cccnc2)c(OC)c1,nt,nt,nt,5,i,0.92
COC(=O)C/C=C/[C@@H](C)[C@@H](/C=N/OC[C@H]1O[C@H](c2ccccc2)C=C[C@@H]1Oc1ccc(OC)cc1)NS(=O)(=O)c1ccc(C)cc1,78,88,5,2,i,-1.4
CCc1ccccc1NC(=O)Nc1cccn(Cc2ccccc2F)c1=O,nt,nt,nt,9,i,0.4
O=C(C1=C[C@@H]2[C@H]3C(=O)N(c4ccc(Cl)cc4)C(=O)[C@H]3[C@@H](C(=O)c3ccc(Cl)cc3)N2C=C1)c1ccccc1,95,90,nt,0,i,1.8
Cc1nnc(NC(=O)c2cccc(S(=O)(=O)N3CCOCC3)c2)s1,99,92,6,2,i,nt
O=c1nc(Nc2cccc(Cl)c2)oc2cc(Cl)oc(=O)c12,nt,nt,nt,nt,nt,0.07
COc1cccc(Nc2nc(-c3sc(NC(=O)CC(C)C)nc3C)cs2)c1,62,71,-4,81*,i,-1.7
Cc1cc(OC(=O)c2c(F)cc(F)cc2F)nc(C)n1,nt,nt,nt,2,i,-0.66
C/C(=N\Nc1nc2ccccc2[nH]1)c1ccc2c(c1)OCO2,nt,nt,nt,101*,i,-0.55
CCOc1nc(NCCc2ccc(OC)c(OC)c2)nc(NC(C)(C)CO)n1,103,89,-36,53*,i,nt
COc1ccc(CC(=O)NNC(=O)CSc2nnc(Cc3ccc(OC)cc3)n2-c2ccccc2)cc1,93,91,71*,-4,i,nt
CCC(=O)NC(=S)Nc1cccc(NC(=O)c2ccccc2)c1,nt,nt,nt,-1,+,1.2
O=C(CN1CCC(NC(=O)c2ccco2)CC1)Nc1cccc2ccccc12,87,91,13,-6,i,-0.65
Cc1cc(NC(=O)/C(C#N)=C/c2ccco2)n(-c2ccccc2)n1,102,96,nt,-4,i,0.1
CCOC(=O)/C=c1\s/c(=C\c2sccc2C)c(=O)n1CC(=O)NCc1ccc(C)cc1,nt,nt,nt,-7,+,-0.2
Fc1ccccc1NC(=S)N1CCN(Cc2ccc3c(c2)OCO3)CC1,nt,nt,nt,12,i,-0.51
COc1cc(/C=C2/SC(=O)N(Cc3ccccc3Cl)C2=O)ccc1OCc1ccncc1,81,91,17,-1,i,0.03
C/C(=N\NC(=O)CN(c1ccccc1Br)S(C)(=O)=O)c1cccs1,nt,nt,5,1,i,nt
COc1ccc(CN2CC(C(=O)NCCC(C)C)CC2=O)cc1 (centres undefined),nt,nt,0,100*,i,-0.52
Cn1nnc(NC(=O)/C=C/c2ccco2)n1,nt,nt,nt,nt,nt,0.74
CCn1c([N+](=O)[O-])nc2c1c(=O)[nH]c(=O)n2C,nt,nt,nt,100*,i,1
Cc1ccc(/C=N/N2C(=S)SC(C)(C)C2N(O)C(=O)Nc2ccc([N+](=O)[O-])cc2)cc1 (centres undefined),9,3.7*,-18,41,i,0.28
SMILES,PTEN del growth,HCT116 bCat-KO,Insulin prom inh,L major viab,Autophagy mod,Insulin prom up
CCOc1ccc(N2CC(C(=O)Nc3ccccc3N3CCOCC3)CC2=O)cc1 (centres undefined),87,94,20,77*,i,0.27
c1ccc(Cn2nnnc2C(c2ccccc2)N2CCN(c3nc4ccccc4s3)CC2)cc1 (centres undefined),68,71,nt,100*,i,-3.5
CC(C)(C)C(=O)NC(=O)Nc1ccccc1C(F)(F)F,nt,nt,nt,nt,nt,-0.08
O=C(NCc1cccs1)C12CC3CC(CC(C3)C1)C2,nt,nt,82*,-7,i,1.1
FC(F)Sc1ccc(N=C2NN=C(c3ccc4c(c3)OCCO4)CS2)cc1,12,15,14,55*,i,-0.79
OCc1ccc(O)c2ncccc12,5,4.3*,-18,100*,i,?
Cc1ccc(C)c(S(=O)(=O)N2CCN(CC(=O)Nc3cc(C)on3)CC2)c1,88,79,nt,1,i,-2.1

# Screening results: PubChem, several laboratories
